Values joined by “and” are separate entries in the source; they are usually repeats but may differ in a detail not shown here. Equal entries are not always repeated. Hit rate of the full screen: of about 310,000 compounds, about 11,000 (3.5%) were called active. Roughly 8% stayed inconclusive and do not appear here. The call rests on the fitted dose curve; in most records, active means well fitted inhibition curve with a large enough effect; inconclusive means small, poorly fitted or top-dose-only effect, or effect the other way; inactive means flat fitted curve, though single readings scatter. What follows is part of a selection rich in actives, with near analogues and random picks from the rest. Entries that show only a call come without a potency.
Potency means the concentration at half of the fitted maximal effect.

This assay in a line: VP16 counterscreen qHTS for inhibitors of ROR gamma transcriptional activity.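 Further: Gal4-VP16 expression switched on by copper sulfate through the metallothionein promoter; nearly all actives have a fitted effect of over 50% in size.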 The conditions noted are these: Drosophila S2 Gal4-VP16 UAS-luciferase, luminescence, 20 h; series mostly up to 53.6 µM.
As to `O=C(CCC1CCN(C(=O)c2cccc(Cl)c2F)CC1)Nc1ccccc1`, the Potency entry was “inactive”.

Regarding `CCSc1nsc(NC(=O)Nc2ccccc2OC)n1`, the Potency entry was “inactive”. Same read-out and setting: for `S=c1[nH]nc(-c2ccncc2)n1/N=C/c1ccccc1Cl` the value was “inactive”. With `O=C(CSCC(=O)Nc1cccc([N+](=O)[O-])c1)Nc1ccccc1`, the Potency entry was “inactive”. Still for that read-out and setting: for `CN(Cc1ccccn1)Cc1nc(-c2ccc(Cl)cc2)no1` the value was “inactive”.

As for `O=C(NC(=S)N1CCc2ccccc21)c1ccco1`, the Potency was 3.16 µM (active). The same measure, in the same setting: the same measure for `COc1cccc(C(=O)Nc2ccc(N3CCN(C(=O)c4ccco4)CC3)cc2)c1`: “inactive”; for `CC(=O)CCC(=O)c1ccc2ccccc2c1`: “inactive”.

Take `COc1ccc(Cl)cc1C(=O)NNC(=S)NC1CCCC1`: the Potency entry is “inactive”.

As to `Cc1ccc(NC(=O)NC(=O)c2ccccc2)cc1F`, the Potency result was “inactive”. The same measure, in the same setting: for `CCOC(=O)C(Cc1ccccc1)NC(=O)CCC(=O)c1ccc(OC)cc1` (stereo not given) the value was “inactive”; for `O=C1C=C(c2ccc(Cl)cc2)C(=O)N1Nc1ccccc1`, 3.98 µM (active). Consider `Oc1ccccc1CN1CCN(C(c2ccccc2)c2ccccc2)CC1`, for which the Potency entry was “inactive”. In the case of `CCOc1ccccc1/C=N/Nc1nc2ccccc2o1`, the Potency was 7.08 µM (active).

For the molecule `O=c1[nH]c2cccnc2n1-c1ccc([N+](=O)[O-])cc1`, the Potency result is “inactive”. As for `CC(=O)c1ccc2c(c1)OCCOCCOc1ccc(C(C)=O)cc1OCCOCCO2`, the Potency result is “inactive”.

Turning to `CC(=O)NC(=O)c1ccccc1O`, the Potency entry was “inactive”. Regarding `COc1ccc(-n2ncc3c(SCC(=O)NNC(C)=O)ncnc32)cc1`, the Potency result was “inactive”. With `CCCn1c(NC(=O)C23CC4CC(CC(O)(C4)C2)C3)nc2ccccc21`, the Potency is 5.62 µM (active). Regarding `COc1cc(/C=C2\C(=N)N3N=C(CC(=O)N4CCOCC4)SC3=NC2=O)cc(OC)c1OC`, the Potency entry is “inactive”.

For the molecule `COc1ccccc1-c1nnc(NC(=O)c2ccc3ncsc3c2)o1`, the Potency was 0.501 µM (active). Regarding `CCOc1cccc(/C=N/NC(=S)NCCN2CCOCC2)c1O`, the Potency is 2.24 µM (active). Regarding `COc1ccc(C(C)NC(=O)C23CC4CC(CC(C4)C2)C3)cc1` (stereo not given), the Potency result is “inactive”.

Take `Cc1cc(N2CCN(C)CC2)nc2ccc(NC(=S)N3CCOCC3)cc12`: the Potency result was “inactive”.

For `CCC(=O)c1ccc(OC(=O)/C=C/c2cc(OC)c(OC)c(OC)c2)cc1`, the Potency entry was “inactive”. On to `CC(C)(C)c1ccc(Oc2ccc(N)cc2)cc1`, for which the Potency was 7.08 µM (active). On to `O=C(NNS(=O)(=O)c1ccc(F)cc1)C1CCCCC1`, for which the Potency result was “inactive”. With `CCc1nnc(NC(=O)C2CCCN2S(=O)(=O)c2ccccc2)s1` (stereo not given), the Potency result is “inactive”. As to `O=C(NCc1ccccc1)c1onc(CSc2nc3ccccc3[nH]2)c1C(=O)NCc1ccccc1`, the Potency entry is “inactive”. Consider `Cc1ccc(CN2CCC(n3nccc3NC(=O)CCCc3ccccc3)CC2)o1`, for which the Potency result was “inactive”. On to `Cc1ccc(CN2CCNC(=O)C2CC(=O)NCc2csc(C(C)C)n2)cc1` (stereo not given), for which the Potency result is “inactive”.

Regarding `Cc1ccc(NC(=O)c2c(NC(=O)CCC(=O)O)sc3c2CCCCC3)cc1`, the Potency entry was “inactive”.

Regarding `COc1ccc(-n2c(=S)[nH]c3sc4c(c3c2=O)CCc2ccccc2-4)cc1`, the Potency was 0.251 µM (active). Turning to `COc1ccc(OC)c(CNC(=O)Cn2nc(C)c3c(C)n(-c4ccc(C)cc4)nc3c2=O)c1`, the Potency result was “inactive”. Consider `CN(C)C(=O)CCC(=O)N1CCCCC1C(=O)Nc1ccc(Oc2ccccc2F)cc1` (stereo not given), for which the Potency result is “inactive”. The same measure, in the same setting: for `O=C(OC1CCOC1=O)c1ccc(-c2nc3ccccc3s2)s1` (stereo not given) the value was 1 µM (active). Same read-out and setting: the same measure for `O=c1c2ccccc2nc(N/N=C/c2ccccc2)n1O`: “inactive”; for `COc1ccc(CCNC(=O)C2CCCN(S(=O)(=O)c3ccc(OC)cc3)C2)cc1` (stereo not given): “inactive”. On the same count and under the same terms, for `Cc1cc(OCc2cc(C(=O)NCc3cc(C(C)C)no3)no2)cc(C)c1Cl` the value was “inactive”; for `O=C(NC(=S)N1CCN(Cc2ccccc2)CC1)c1ccccc1`, 3.55 µM (active).

`CC(C)(C)c1ccc(CCC2OCC(CN3CCOCC3)O2)cc1` (stereo not given): the Potency was 4.47 µM (active). Same read-out and setting: the same measure for `Cc1ccc(CSc2nsc(C)c2C#N)cc1`: “inactive”; for `CCOC(=O)c1ccccc1NC(=O)CC1Nc2ccccc2NC1=O` (stereo not given): “inactive”; for `O=C(Nc1ccccc1)c1nnsc1S(=O)(=O)c1ccc(Cl)cc1`: 11.2 µM (active). On the same count and under the same terms, the same measure for `Cc1cc(C)n(-c2cc(Oc3ccccc3)ncn2)n1`: “inactive”; for `O=C(c1cc(COc2ccc(F)cc2F)on1)N1CCOCC1`: “inactive”; for `CCn1cc(C(=O)NCC(=O)NC(C)(C)CO)c(=O)c2cc3c(cc21)OCO3`: “inactive”. Consider `COc1ccc2[nH]c(=O)c(CN(Cc3cccnc3)S(=O)(=O)c3ccccc3F)cc2c1`, for which the Potency result was “inactive”. On the same count and under the same terms, for `Cc1ccc(Nc2nc(N)nc(CSc3nnc(C)s3)n2)cc1` the value was “inactive”. The same measure, in the same setting: for `Cc1ccc(/C=N/NC(=O)CNC(=O)COc2ccccc2)o1` the value was “inactive”; for `CCOC(OCC)c1ccc(/C=C\c2nccc(N)n2)cc1`, “inactive”; for `O=[N+]([O-])c1ccccc1S(=O)(=O)Nc1cccc2cccnc12`, 1.41 µM (active) and 1 µM (active).

For `Cc1ccccc1NC(=O)c1ccccc1NS(=O)(=O)c1cccc2cccnc12`, the Potency entry was “inactive”.

For `Cc1c(CCC(=O)N[C@@H](CC(C)C)C(=O)O)c(=O)oc2c(C)c3oc4c(c3cc12)CCCC4`, the Potency result is “inactive”.

Take `Cc1ccn2c(c1)nc(=O)c1cc(S(=O)(=O)N3CCC(C)CC3)ccc12`: the Potency result is “inactive”.

Consider `CCC(=O)Nc1nc(C)c(C(=O)Nc2cccc(Cl)c2)s1`, for which the Potency entry is “inactive”.

Regarding `COc1ccccc1N1CCN(C(=O)c2cc(=O)c3cc(C)cc(C)c3o2)CC1`, the Potency result was “inactive”. Consider `O=C(c1ccco1)N1CCN(C(=O)c2cc(-c3ccccc3F)no2)CC1`, for which the Potency entry is “inactive”.

For the molecule `O=C1C2CCCN2C(=O)N1CCCCN1CCN(c2cccc(C(F)(F)F)c2)CC1` (stereo not given), the Potency entry was “inactive”. On to `CCn1c(/C=N/NC(=O)c2ccc(OC)cc2)nc2ccccc21`, for which the Potency entry was “inactive”. Turning to `Cc1cccc(C)c1N1C(=O)CN(Cc2ccccc2)C1=S`, the Potency result was “inactive”. With `CCOC(=O)c1ccc(NC(=O)c2cccnc2)cc1`, the Potency result was “inactive”. On the same count and under the same terms, for `O=C(NCc1ccncc1)NC12CC3CC(CC(C3)C1)C2` the value was “inactive”. As for `CC(C)(C)c1nnc(N/N=C/c2ccc(O)cc2)n(N)c1=O`, the Potency was 2.24 µM (active).

As to `Clc1cccc(Cl)c1OCCOCCNCc1ccccc1`, the Potency entry was “inactive”.

Regarding `CC(=O)c1ccc(NC(=O)c2ccc(-n3cncn3)c([N+](=O)[O-])c2)cc1`, the Potency result was “inactive”. Regarding `COCCCNC(=O)[C@H]1N2C(=O)c3ccccc3C2SC1(C)C` (stereo not given in full), the Potency entry was “inactive”. The same measure, in the same setting: the same measure for `Cc1cc(C)nc(N/N=C/c2ccc([N+](=O)[O-])o2)n1`: “inactive”.

On to `Cc1cccc(S(=O)(=O)CC(=O)Nc2nc(-c3ccccc3)cs2)c1`, for which the Potency entry is “inactive”. As to `O=C(O)[C@@H]1CCCN1c1ncnc2sc3c(c12)CCC3`, the Potency entry is “inactive”. Same read-out and setting: the same measure for `CCc1ccccc1N(CC(=O)NCC1CCCO1)C(=O)CCC(=O)Nc1nccs1` (stereo not given): “inactive”; for `COc1ccc(C(=O)CSc2nnc(COc3ccccc3)n2Cc2ccco2)cc1`: “inactive”; for `COC(=O)c1ccc(COc2ccc(/C=C/C(=O)c3ccc(OC)c(CSCC(=O)O)c3)cc2OC)cc1`: “inactive”.

Take `O=C(Nc1ccc(C(=O)O)cc1)/C(=C/c1ccc([N+](=O)[O-])cc1)NC(=O)c1ccccc1`: the Potency result is “inactive”. In the case of `Cc1ccc(C(=O)NC23CC4CC(CC(C4)C2)C3)c(Cl)c1`, the Potency entry was “inactive”. With `COC(=O)c1cc(S(=O)(=O)N2CCN(c3cc(C)ccc3C)CC2)c[nH]1`, the Potency result was “inactive”. With `CCNC(=O)N1c2ccccc2Sc2ccccc21`, the activity, negative = inhibition is -17% [at 10 µM] (inactive). Consider `CN(C)CCCNC(=S)NCc1ccc(Cl)cc1`, for which the Potency result was “inactive”. On the same count and under the same terms, for `CCc1ccc(Oc2coc3cc(O)ccc3c2=O)cc1` the value was “inactive”; for `Cc1ccc2occ(/C=N/NC(=O)c3ccccc3C)c(=O)c2c1`, “inactive”.

As to `COc1cccc(-n2c(=S)[nH]c3c(oc4ccccc43)c2=O)c1`, the Potency was 11.2 µM (active). The same measure, in the same setting: for `N#CCSc1nc(-c2ccccc2)nc2ccc(F)cc12` the value was “inactive”; for `Cc1cc(NC(=O)CCN2CCN(Cc3ccccc3)CC2)ccc1Br`, “inactive”; for `O=C(N/N=C\C1CC=CCC1)c1ccc(Br)o1` (stereo not given), “inactive”. As for `CCOC(=O)N1CCN(Cc2nc(N)nc(Nc3ccc(C)cc3)n2)CC1`, the Potency result is “inactive”. Same read-out and setting: for `Cc1noc(C)c1/C=N/Nc1ccc2ccccc2n1` the value was “inactive”. The same measure, in the same setting: for `CCc1ccc2c(c1)C1(NN=C(c3ccccc3)S1)C(=O)N2` (stereo not given) the value was 6.31 µM (active); for `CC(=O)N1c2ccc(S(=O)(=O)N3CCC(C(=O)NC4CCCC(C)C4C)CC3)cc2CC1C` (stereo not given), “inactive”; for `O=C(c1ccco1)N1CCN(Cc2cccc(C(F)(F)F)c2)CC1`, “inactive”. On the same count and under the same terms, the same measure for `CN1C(=O)CN2CCc3ccccc3C2c2cc(Cl)ccc21` (stereo not given): “inactive”; for `NC(N)=Nc1nc(-c2ccccc2)c2cc(Cl)ccc2n1`: “inactive”; for `Cc1ccc(CNS(=O)(=O)c2ccc3c(c2)N(C)CCO3)cc1`: “inactive”. On to `O=C(Nc1nnc(C2CC2)s1)c1ccccn1`, for which the Potency was 4.47 µM (active). Still for that read-out and setting: for `O=C(N/N=C/c1ccc(OC(=O)c2ccccc2Cl)cc1)c1ccc(O)cc1` the value was “inactive”; for `CC(C)(COC(=O)Nc1ccccc1)COC(=O)Nc1ccccc1`, “inactive”. Take `CCCC1CCC(=NNC(=S)NCCc2ccccc2)CC1` (stereo not given): the Potency is 11.2 µM (active). For `CC1CCN(CCCn2c(SCC(=O)NC3CCCC3)nc3ccccc3c2=O)CC1`, the Potency result is “inactive”. On the same count and under the same terms, for `CCN(CC)CCOc1ccc2c(c1)C(=NNC(=O)c1ccccn1)c1cc(OCCN(CC)CC)ccc1-2` the value was 10 µM (active). Same read-out and setting: the same measure for `COc1ccccc1C1C2=C(COC2=O)Nc2cc3c(cc21)OCO3` (stereo not given): “inactive”.

Turning to `CCCOc1cccc(C(=O)Nc2ccccc2C(=O)N2CCN(C)CC2)c1`, the Potency entry was “inactive”. Take `O=C(N/N=C/c1c[nH]c2ccccc12)c1ccccc1O`: the Potency is 6.31 µM (active). On the same count and under the same terms, the same measure for `CCCc1ccc(OCC(O)CN2CCN(C(=O)OCC)CC2)cc1` (stereo not given): “inactive”.

In the case of `Cc1cccc(-n2ncc(C#N)c2-n2cccc2)c1`, the Potency entry is “inactive”. Regarding `CC(C)C[C@H]1CN=C(Nc2ccccc2)N1CC1CCCCC1`, the Potency result was “inactive”. Still for that read-out and setting: for `C=CCNC(=O)CSc1nc2scc(-c3ccco3)c2c(=O)n1CC=C` the value was “inactive”.

For the origin of these results see PubChem BioAssay AID2546 (National Center for Advancing Translational Sciences (NCATS), 2010).
